These results are taken from PubChem BioAssay.

Test [1] in a line: antimalarial activity against Dd2 strain (AID 2302;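 active = growth inhibition above 50% at the single 2 µM test dose, taken to imply half-maximal potency below 2 µM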;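 also: 0% = DMSO untreated growth and 100% = chloroquine plus artemisinin killed control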). As to conditions: P. falciparum Dd2 in RBCs, LDH growth readout, 72 h; at 2 µM; hits give high values.
Test [2] is described as follows: human hepatoma cell viability loss – ATP luminescence, cytotoxicity control for P. falciparum antimalarial project, primary screen (AID 2303;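 active = inhibition above 50%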;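 also: 0% = DMSO wells and 100% = digitonin-killed cells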). As to conditions: HepG2 viability, 24-48 h, at 10 µM, hits give high values.
Test [3] deals with L-lactate dehydrogenase (Plasmodium falciparum (isolate CDC / Honduras)) (UniProt Q27743). Kind of test: PfLDH activity inhibition – cell lysate, 3D7 strain, counter-screen for P. falciparum growth inhibition project (AID 2304).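 Also: 0% = vehicle and 100% = reference inhibitor.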 The note with it: P. falciparum 3D7 crude extract, LDH APAD/NBT absorbance; at 2 µM; hits give high values. For orientation: Counterscreens check selectivity or assay interference.
Chain of L-lactate dehydrogenase (Plasmodium falciparum (isolate CDC / Honduras)) (Q27743 whole entry, looked up): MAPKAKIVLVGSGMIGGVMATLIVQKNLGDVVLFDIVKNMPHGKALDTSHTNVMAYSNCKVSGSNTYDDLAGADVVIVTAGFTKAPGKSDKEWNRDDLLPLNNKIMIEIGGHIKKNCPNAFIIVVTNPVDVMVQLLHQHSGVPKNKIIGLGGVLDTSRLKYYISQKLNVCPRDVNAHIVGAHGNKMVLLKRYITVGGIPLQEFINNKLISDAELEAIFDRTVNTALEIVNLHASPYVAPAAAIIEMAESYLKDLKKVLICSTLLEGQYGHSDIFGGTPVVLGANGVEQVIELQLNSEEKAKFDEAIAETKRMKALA

A short description of test [4]: inhibition of 3D7 malaria parasite growth – strain 3D7 (AID 2306).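 Also: 0% = DMSO wells and 100% = chloroquine plus artemisinin control wells.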 As to conditions: P. falciparum 3D7 erythrocytic growth, LDH absorbance, 72 h; at 2 µM; hits give high values.
Test [5] has as its target Calcium-dependent protein kinase 1 (Plasmodium falciparum (isolate 3D7)) (UniProt P62344). The test can be described thus: PfCDPK1 kinase inhibitors, biochemical, TCAMS library (AID 1159585; cut-off not given, nearly all actives have IC50 up to about 0.98 µM;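 also: inhibitors leave more ATP so luminescence rises with inhibition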). As to conditions: recombinant PfCDPK1, Kinase-Glo ATP depletion luminescence. Background: Kinase-Glo reads ATP consumption through a luciferase reaction.
Test [6] addresses Plasmodium falciparum protein kinase 6 (PK6, PF3D7_1337100) (UniProt Q8IDW1). The test can be described thus: PfPK6 kinase inhibitors, biochemical, TCAMS library (AID 1159586). The note with it: recombinant PfPK6, Kinase-Glo ATP depletion luminescence.
Test [7] addresses Protein kinase 7 (PK7), Plasmodium falciparum 3D7 (PF3D7_0213400) (UniProt Q7YTF7). The test can be described thus: inhibition of Plasmodium PK7 catalytic activity – biochemical, TCAMS antimalarial set, Kinase-Glo luminescence (AID 1159587). The note with it: recombinant PfPK7, Kinase-Glo ATP depletion luminescence.
For test [8], the target named is Calcium-dependent protein kinase 4 (Plasmodium falciparum (isolate 3D7)) (UniProt Q8IBS5). The test can be described thus: PfCDPK4 kinase inhibitors, biochemical, TCAMS library (AID 1159588; cut-off not given, nearly all actives have IC50 up to about 0.91 µM). As to conditions: recombinant PfCDPK4, Kinase-Glo ATP depletion luminescence.
Chain of Calcium-dependent protein kinase 4 (Plasmodium falciparum (isolate 3D7)) (Q8IBS5 whole entry, looked up): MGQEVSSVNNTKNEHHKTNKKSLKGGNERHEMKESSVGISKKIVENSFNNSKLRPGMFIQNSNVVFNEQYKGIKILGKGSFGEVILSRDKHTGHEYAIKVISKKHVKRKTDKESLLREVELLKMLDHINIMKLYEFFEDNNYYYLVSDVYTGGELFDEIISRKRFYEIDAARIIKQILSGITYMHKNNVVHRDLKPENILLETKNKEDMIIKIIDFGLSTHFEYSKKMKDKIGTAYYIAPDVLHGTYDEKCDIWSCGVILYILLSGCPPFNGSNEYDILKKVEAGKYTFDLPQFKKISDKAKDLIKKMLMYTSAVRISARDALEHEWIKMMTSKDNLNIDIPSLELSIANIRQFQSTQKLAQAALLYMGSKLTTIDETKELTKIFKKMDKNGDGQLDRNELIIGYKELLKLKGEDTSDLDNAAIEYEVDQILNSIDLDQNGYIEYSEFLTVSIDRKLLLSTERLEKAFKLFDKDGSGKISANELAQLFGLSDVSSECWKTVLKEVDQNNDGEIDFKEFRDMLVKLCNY

A number with no mark means an inactive call. For some assays here: Entries with a potency or affinity are not part of this list. Calls of active or inactive are those of the source. Unless noted, no rule for the calls is given here.

Chain of Protein kinase 7 (PK7), Plasmodium falciparum 3D7 (PF3D7_0213400) (Q7YTF7 1-343): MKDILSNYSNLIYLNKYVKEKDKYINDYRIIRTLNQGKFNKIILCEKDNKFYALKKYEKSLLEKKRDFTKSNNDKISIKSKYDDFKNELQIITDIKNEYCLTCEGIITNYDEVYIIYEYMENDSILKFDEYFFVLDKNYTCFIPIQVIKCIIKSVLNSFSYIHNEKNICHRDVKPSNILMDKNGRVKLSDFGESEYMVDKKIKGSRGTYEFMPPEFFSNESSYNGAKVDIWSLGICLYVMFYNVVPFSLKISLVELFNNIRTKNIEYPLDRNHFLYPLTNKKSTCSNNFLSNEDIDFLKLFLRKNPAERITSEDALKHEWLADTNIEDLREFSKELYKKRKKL
Chain of Plasmodium falciparum protein kinase 6 (PK6, PF3D7_1337100) (Q8IDW1 1-305): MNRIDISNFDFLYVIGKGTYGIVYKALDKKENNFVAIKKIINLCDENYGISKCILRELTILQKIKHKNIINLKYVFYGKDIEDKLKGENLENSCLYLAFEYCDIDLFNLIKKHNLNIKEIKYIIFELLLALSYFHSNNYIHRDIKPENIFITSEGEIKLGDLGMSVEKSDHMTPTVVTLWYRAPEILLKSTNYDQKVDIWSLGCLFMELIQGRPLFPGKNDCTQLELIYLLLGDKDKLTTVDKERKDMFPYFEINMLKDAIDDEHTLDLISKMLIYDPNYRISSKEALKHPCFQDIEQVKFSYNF
Chain of Calcium-dependent protein kinase 1 (Plasmodium falciparum (isolate 3D7)) (P62344 whole entry, looked up): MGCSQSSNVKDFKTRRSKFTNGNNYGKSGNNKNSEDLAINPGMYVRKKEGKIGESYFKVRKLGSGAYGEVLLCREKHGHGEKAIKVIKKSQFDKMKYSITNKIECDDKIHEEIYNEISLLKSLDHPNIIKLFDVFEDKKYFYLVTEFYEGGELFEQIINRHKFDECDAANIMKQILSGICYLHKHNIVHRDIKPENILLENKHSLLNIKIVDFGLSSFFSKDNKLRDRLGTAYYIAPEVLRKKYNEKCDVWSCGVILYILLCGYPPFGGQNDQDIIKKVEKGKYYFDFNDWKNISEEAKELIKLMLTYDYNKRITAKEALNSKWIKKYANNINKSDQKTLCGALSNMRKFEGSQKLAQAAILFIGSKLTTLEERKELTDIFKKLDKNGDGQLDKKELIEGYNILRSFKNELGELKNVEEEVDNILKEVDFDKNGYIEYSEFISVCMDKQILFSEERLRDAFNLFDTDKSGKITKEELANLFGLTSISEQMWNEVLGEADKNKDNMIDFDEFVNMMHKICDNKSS

On to `CCOC(=O)c1c(C)noc1Nc1cccc(C)c1C`, for which the growth inhibition in test [1] is -2%; in test [4], 98% (active). The inhibition in test [2] is 8%; in test [3], 2%. The outcome in test [5], in test [6], in test [7] and in test [8] was inactive.
On to `O=C(Cc1cnc[nH]1)Nc1ccc(-c2cccc(-c3nc4ccc(C(F)(F)F)cc4[nH]3)c2)cc1`, for which the growth inhibition in test [1] is 95% (active); in test [4], 101% (active). The inhibition in test [2] was 20%; in test [3], -8%. In addition, the result in test [5], in test [6], in test [7] and in test [8] was inactive.
`CC(C)Nc1nc(NCCc2cnc[nH]2)nc(NCc2cccc3ccccc23)n1`: the growth inhibition is 0% in test [1] and 90% (active) in test [4]. The inhibition in test [2] was 4%; in test [3], 2%. For the same molecule, the outcome in test [5], in test [6], in test [7] and in test [8] was inactive.
Take `COc1ccc2nccc([C@@H](O)CN3CCC(NCc4cc5ccccc5[nH]c4=O)CC3)c2c1`: the values for the growth inhibition in test [1] and in test [4] were -3% and 97% (active), respectively. Besides, the results for the inhibition in test [2] and in test [3] were -6% and 3%, respectively. Further, the outcome in test [5], in test [6], in test [7] and in test [8] was inactive.
For the molecule `CSc1ccc(CN2CCC(NC(=O)c3ccc(-c4ccc(N(C)C)cc4)s3)CC2)cc1`, the growth inhibition in test [1] was 26%; in test [4], 86% (active). In addition, the inhibition was 30% in test [2] and -2% in test [3]. For the same molecule, the outcome in test [5], in test [6], in test [7] and in test [8] was inactive.
For the molecule `CC1(C)N=C(N)N=C(N)N1OCCc1ccc(N)cc1`, the figures for the growth inhibition in test [1] and in test [4] were 95% (active) and 93% (active), respectively. Besides, the inhibition in test [2] is 65% (active); in test [3] it was -6%. In addition, the outcome in test [5], in test [6], in test [7] and in test [8] was inactive.
On to `O=C1C(c2ccccc2)=C(Nc2cccc(OC(F)(F)C(F)F)c2)c2ccccc21`, for which the growth inhibition in test [1] and in test [4] was 96% (active) throughout. Besides, the inhibition is -5% in test [2] and 0% in test [3]. In addition, the outcome in test [5], in test [6], in test [7] and in test [8] was inactive.
On to `COc1ccc(C(=O)Cn2nc(-c3ccc(Cl)cc3)ccc2=O)c(OC)c1`, for which the growth inhibition in test [1] is 70% (active); in test [4], 93% (active). The values for the inhibition in test [2] and in test [3] were -12% and 4%, respectively. Further, the result in test [5], in test [6], in test [7] and in test [8] was inactive.
As for `FC(F)(F)c1ccc(CNCC2CCN(Cc3ccc4c(c3)OCO4)CC2)cc1`, the growth inhibition in test [1] was 12%; in test [4] it was 80% (active). Further, the inhibition in test [2] was 27%; in test [3] it was -5%. Besides, the outcome in test [5], in test [6], in test [7] and in test [8] was inactive.
On to `COc1cc2nccc(Nc3ccc(NC(=O)c4ccc(C)cc4)c(O)c3)c2cc1OC`, for which the growth inhibition in test [1] was 77% (active); in test [4] it was 101% (active). In addition, the inhibition in test [2] is 96% (active); in test [3], 1%. In addition, the result in test [5], in test [6], in test [7] and in test [8] was inactive.
As to `N#Cc1ccc(-c2ccc(C(=O)NCCCCN3CCC(c4cc(Br)c5c(c4OCC(N)=O)CCCC5)CC3)cc2)cc1`, the growth inhibition in test [1] was 89% (active); in test [4] it was 100% (active). The inhibition in test [2] was 23%; in test [3], 6%. For the same molecule, the outcome in test [5], in test [6], in test [7] and in test [8] was inactive.
Consider `Clc1ccc(-c2cc(-c3csc(Nc4ccncc4)n3)on2)cc1`, for which the results for the growth inhibition in test [1] and in test [4] were 99% (active) and 100% (active), respectively. Further, the figures for the inhibition in test [2] and in test [3] were 1% and 3%, respectively. Also, the outcome in test [5], in test [6], in test [7] and in test [8] was inactive.
Take `CSc1ccc2ccccc2c1CCNCCCCNCCc1c(SC)ccc2ccccc12`: the growth inhibition in test [1] is 60% (active); in test [4] it was 101% (active). Besides, the inhibition in test [2] is 99% (active); in test [3] it was 3%. Besides, the outcome in test [5], in test [6], in test [7] and in test [8] was inactive.
For `CCN(CC)CCOc1ccc(NC(=O)c2oc3ccccc3c2C=Cc2ccccc2)cc1`, the growth inhibition in test [1] is 54% (active); in test [4], 98% (active). The inhibition in test [2] is 51% (active); in test [3], -2%. The result in test [5], in test [6], in test [7] and in test [8] was inactive.
On to `COc1ccc(N2CCN(CCCCNC(=O)c3ccc(NC(=O)c4cc(Cl)cc(Cl)c4)cc3)CC2)c(OC)c1`, for which the growth inhibition in test [1] is 84% (active); in test [4] it was 100% (active). The values for the inhibition in test [2] and in test [3] were 21% and 2%, respectively. Also, the outcome in test [5], in test [6], in test [7] and in test [8] was inactive.
`COc1cc(NC(=O)/C=C/c2cc3ccccc3n2C)ccc1OCCN(C(C)C)C(C)C`: the growth inhibition is 68% (active) in test [1] and 99% (active) in test [4]. Also, the inhibition in test [2] was 16%; in test [3] it was 4%. Moreover, the outcome in test [5], in test [6], in test [7] and in test [8] was inactive.
With `COc1ccc(CN2CCCN(Cc3cccc(C(=O)Nc4ccc(C(C)(C)C)cc4)c3)CC2)cc1`, the growth inhibition is 3% in test [1] and 98% (active) in test [4]. In addition, the values for the inhibition in test [2] and in test [3] were 46% and 2%, respectively. The result in test [5], in test [6], in test [7] and in test [8] was inactive.
Turning to `N#Cc1cccc(CN(Cc2ccc(Cl)c(Cl)c2)S(=O)(=O)c2cccc([N+](=O)[O-])c2)c1`, the growth inhibition in test [1] is 73% (active); in test [4] it was 100% (active). The inhibition in test [2] is 3%; in test [3], -8%. Further, the result in test [5], in test [6], in test [7] and in test [8] was inactive.
As to `CCCCCCN1CCC(NCc2cccc(C#N)c2)CC1`, the growth inhibition in test [1] is 9%; in test [4], 97% (active). Moreover, the figures for the inhibition in test [2] and in test [3] were 5% and -1%, respectively. In addition, the result in test [5], in test [6], in test [7] and in test [8] was inactive.

Usually inhibition stands for the relative decrease from the control value, in per cent.
